Consider 100 compounds from PubChem BioAssay AID778 (Sanford-Burnham Center for Chemical Genomics, 2007).

About 20,000 (21%) of roughly 96,000 compounds were called active. Only a sample is shown. Unmarked numbers belong to inactive results.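 The calls were made as follows: active = CYP2C19 inhibition above a set limit at 5 µM in the primary screen (cut at about 50% in these data); inactive = the rest.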 Residues, ends and D or L forms follow the SMILES beside them. *: point of attachment. Bz = O=C(c1ccccc1)*

Chain of Cytochrome P450 2C19 (Homo sapiens) (P33261 whole entry, looked up): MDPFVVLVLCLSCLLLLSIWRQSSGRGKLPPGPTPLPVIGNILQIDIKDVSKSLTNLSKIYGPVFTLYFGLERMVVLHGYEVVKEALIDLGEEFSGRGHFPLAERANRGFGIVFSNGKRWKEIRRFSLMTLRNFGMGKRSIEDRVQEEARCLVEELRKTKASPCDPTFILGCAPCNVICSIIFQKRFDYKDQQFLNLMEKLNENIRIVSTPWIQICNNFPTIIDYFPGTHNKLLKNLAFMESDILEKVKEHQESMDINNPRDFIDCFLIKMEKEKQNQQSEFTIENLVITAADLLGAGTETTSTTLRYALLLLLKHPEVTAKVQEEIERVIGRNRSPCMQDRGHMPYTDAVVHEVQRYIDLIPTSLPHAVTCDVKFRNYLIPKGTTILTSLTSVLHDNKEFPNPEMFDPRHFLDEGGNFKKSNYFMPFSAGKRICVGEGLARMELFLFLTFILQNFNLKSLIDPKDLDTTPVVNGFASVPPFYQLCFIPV

The assay addresses Cytochrome P450 2C19 (Homo sapiens) (UniProt P33261). Description: blockers of cytochrome P450 2C19 activity – biochemical, luminescence, ADME assay, primary screen (AID 778).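 Also: plate controls were negative control wells for no effect and 2.5 mM tranylcypromine positive control for full effect.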 The settings on record: CYP2C19 Supersomes, luciferin-H EGE luminescence, 30 min; at 5 µM; stronger effect = higher value.
Turning to `CCOC(=O)C(CC)Sc1ncnc2c1nnn2-c1ccc(F)cc1` (stereo not given), the inhibition was 10.5%.

`COC(=O)c1sc(=S)n(-c2ccc(Cl)cc2)c1C`: the inhibition was 62.9% (active).

Take `C/C(N)=C(\C#N)C(=O)NCCc1ccccn1`: the inhibition is -6.3%.

As for `CN1CCc2c(sc3c2c(NCc2ccco2)nc2nnnn23)C1`, the inhibition is 37.8%.

Take `CCCN(CCC)C(=O)C1c2ccccc2Oc2ccccc21`: the inhibition is 57.1% (active).

Take `CC(=O)Nc1ccc(N2C(=O)C3C4CC(=O)C(c5ccccc54)C3C2=O)cc1` (stereo not given): the inhibition is 30.7%.

On to `Cc1ccc(C)c(N2C(=O)CS/C2=N\NC(=O)c2ccccc2Cl)c1`, for which the inhibition was 63.7% (active).

Regarding `FC(F)(F)c1nnc2sc(-c3ccco3)nn12`, the inhibition was 10.3%.

Turning to `COCCn1c(C)cc(C(=O)CSc2ncnc3sc4c(c23)CCC4)c1C`, the inhibition was 57.5% (active).

Consider `O=S(=O)(NCC1OCCc2ccccc21)c1ccccc1` (stereo not given), for which the inhibition was 53.6% (active).

With `COc1cc(/C=C(\C#N)c2nc3c(s2)CC(C)CC3)ccc1O` (stereo not given), the inhibition was 2.4%.

On to `Cc1cc2nc(-c3ccc(NC(=O)c4cccnc4)cc3)oc2cc1C`, for which the inhibition is -3.8%.

On to `Cc1ccc(Cc2cnc(NC(=O)/C(C#N)=C/c3ccc(-c4cccc([N+](=O)[O-])c4)o3)s2)cc1`, for which the inhibition is -3.9%.

Consider `O=C(O)c1cnn2c(C(F)(F)F)cc(-c3ccccc3)nc12`, for which the inhibition was 20.2%.

For the compound `COc1ccc(CC(=O)Nc2ccc3c(c2)CCC3)cc1S(=O)(=O)N1CCOCC1`, the inhibition was 54.5% (active).

For the compound `Brc1ccc(OCCn2ccnc2)cc1`, the inhibition is 91.7% (active).

Take `CC1(C)CC(=O)C=C(NCc2ccncc2)C1`: the inhibition is 31.5%.

For `CCOC(=O)CSc1nc2sc3c(c2c(=O)[nH]1)CC(C)(C)OC3`, the inhibition is 67.6% (active).

In the case of `Cc1ccc(/C=N/NC(=O)Cn2nc(C)c(Br)c2C)o1`, the inhibition is 50.5% (active).

Consider `O=C(O)CCC(=O)N(Cc1cccs1)Cc1cccs1`, for which the inhibition was -5.7%.

In the case of `COc1ccc2[nH]c(=O)c(CNc3ccc(C)c(C)c3)cc2c1`, the inhibition is 24%.

On to `O=C1C=C(c2ccc(Cl)cc2)C(=O)N1Nc1ccccc1`, for which the inhibition was 19.7%.

For `O=C(NC(Cc1ccccc1)C(=O)N1CCCC1C(=O)O)c1ccccc1` (stereo not drawn) (Bz-Phe-Pro-OH; configuration not given here), the inhibition was -4.1%.

For the compound `O=C(NCc1cn2ccsc2n1)Nc1cccc(Cl)c1`, the inhibition was 13.3%.

In the case of `COC(=O)c1ccc(S(=O)(=O)c2ccc(C(=O)OC)s2)s1`, the inhibition was 24.5%.

In the case of `COC(=O)c1ccccc1NC(=O)C1CCN(S(=O)(=O)c2cc(OC)ccc2OC)CC1`, the inhibition is 93.5% (active).

`O=C(Nc1ccccc1F)C1C2C=CC3(O2)C1C(=O)N(c1cccnc1)C3C(=O)NC1CCCCC1` (stereo not given): the inhibition is -8.2%.

As to `CCc1cccc(C)c1NC(=O)CSc1nnc(-c2ccco2)n1N`, the inhibition was 76% (active).

Regarding `CC1CCN(c2nc3c(c(=O)[nH]c(=O)n3C)n2CCCc2ccccc2)CC1`, the inhibition is 18.4%.

On to `Cc1ccc(-c2nc3ccccc3[nH]2)cc1N`, for which the inhibition was 47%.

With `Cc1cccc(-c2noc(-c3ccc(F)cc3)n2)c1`, the inhibition is 32.6%.

Consider `Cc1nc2ccc(S(=O)(=O)NCC(=O)O)cc2s1`, for which the inhibition was -10.3%.

As for `CCCS(=O)(=O)N1CCCC(C(=O)N2CCN(c3ccccc3)CC2)C1` (stereo not given), the inhibition was -4.5%.

Consider `Cc1nc(NC(CC(C)C)C(=O)O)c2nc(C)oc2n1` (stereo not given), for which the inhibition was -8.5%.

For `O=c1c2[nH]c3ccc(Cl)cc3c2ncn1Cc1ccccn1`, the inhibition was 10.9%.

Take `C=CCn1c(SCc2c(C)noc2C)nc2sc3c(c2c1=O)CCC(C)C3` (stereo not given): the inhibition was 29%.

With `CC1CCCCN1CC(=O)NCc1ccc2c(c1)OCO2` (stereo not given), the inhibition is 69.6% (active).

For `CCc1nc(Nc2ccc3nccnc3c2)c2oc3ccccc3c2n1`, the inhibition is -11.6%.

For the compound `Cc1cc(=O)oc2cc(OC(C)C(=O)Nc3ccc(N4CCOCC4)cc3)ccc12` (stereo not given), the inhibition was 27.5%.

Take `CCn1c(=N)c(C(=O)NCCCOC)cc2c(=O)n3cccc(C)c3nc21`: the inhibition was -9.8%.

On to `CCOc1cc(C(=S)N2CCOCC2)ccc1O`, for which the inhibition is 12.3%.

With `COc1ccc(CN(Cc2ccco2)S(=O)(=O)c2ccc(S(=O)(=O)N3CCCC3)cc2)cc1`, the inhibition is 38.7%.

For the compound `COc1ccc(C(=O)Nc2ccc(S(=O)(=O)NC(C)C)cc2)cc1`, the inhibition is 42.9%.

On to `Cc1ccc(C)c(NC(=O)C2CCCN2C(=O)OC(C)(C)C)c1` (stereo not given), for which the inhibition was 11.7%.

`O=C(O)C1CCCN(S(=O)(=O)c2cccc3cccnc23)C1` (stereo not given): the inhibition was -11.3%.

Turning to `Cc1cccc(-n2cnc(C(=O)Nc3cccnc3)c2)n1`, the inhibition is 57% (active).

Take `CCOC(=O)n1c(SCC(=O)N(CC)CC)nc2ccccc21`: the inhibition was 2.8%.

Consider `Cn1c(/C(C#N)=C2/CCCCCN2)nc2ccccc21`, for which the inhibition was 47.6%.

On to `CCOC(=O)N1CC=C2C(C#N)=C(N)C(C#N)(C#N)[C@H](c3cccs3)[C@H]2C1`, for which the inhibition was -4.5%.

Regarding `Cc1ccc(C2=CSC3=NS(=O)(=O)CCN23)cc1C`, the inhibition is 2.5%.

As for `COc1ccc(-c2noc(CN(C)S(=O)(=O)c3ccc(C)cc3)n2)cc1`, the inhibition is 40.2%.

Consider `COc1ccc2oc(=O)c(C(=O)O)cc2c1`, for which the inhibition was -14.5%.

Take `CS(=O)(=O)N1CCN(C(=O)Cc2ccccc2)CC1`: the inhibition was 16.8%.

On to `COc1ccc(Br)cc1CN1CCN(C(=O)c2cccc(OC)c2OC)CC1`, for which the inhibition is 74% (active).

For the compound `O=S(=O)(c1ccc2ccccc2c1)N1CCN(S(=O)(=O)N2CCOCC2)CC1`, the inhibition was 20.2%.

Turning to `Cc1cc(C)cc(OCc2nnc(SCC(=O)Nc3ccccc3)o2)c1`, the inhibition was 2.4%.

`C=CCn1c(SCc2cc(C(=O)OC)c(C)o2)nnc1-c1ccncc1`: the inhibition was 92.1% (active).

For the compound `CCOC(=O)c1c(NC(C)=O)sc2c(O)c(Br)ccc12`, the inhibition is 3.8%.

In the case of `Cc1cccc(-n2c(N)cc(=O)nc2SC(C)C(=O)NC2CCCCC2)c1` (stereo not given), the inhibition is 12.9%.

Turning to `Cc1onc(-c2ccccc2Cl)c1C(=O)NCCn1ccc2ccccc21`, the inhibition was 83.5% (active).

Regarding `CS(=O)(=O)c1ccc2nc(NC(=O)C3C4C=CC(C4)C3C(=O)O)sc2c1` (stereo not given), the inhibition is 0.7%.

For `CCC(=O)c1ccc(OCC(O)CN2C(=O)NC(C)(C)C2=O)cc1` (stereo not given), the inhibition is 31.7%.

Regarding `O=C(c1ccc(Cl)cc1)c1ccc(OCC(O)CN2CCCCC2)cc1` (stereo not given), the inhibition is 8.8%.

On to `COCCNC(=O)COc1ccccc1C`, for which the inhibition was 2%.

`COC(=O)c1ccc(S(=O)(=O)N2CCC(c3nc4ccccc4o3)CC2)cc1`: the inhibition was 8.7%.

Turning to `Cc1ccoc1C(=O)Nc1cccc(Oc2ccccc2)c1`, the inhibition is 5.3%.

For the compound `COc1cccc2cc(C(=O)N(C)C)c(=O)oc12`, the inhibition is -22.6%.

Regarding `Cc1ccc(-n2c(=O)cc(N3CCN(Cc4ccccc4)CC3)[nH]c2=O)cc1`, the inhibition was 1.5%.

For the compound `O=S(=O)(NCc1ccccc1Cl)c1cnc[nH]1`, the inhibition was 22.3%.

As to `O=C(CSCc1ccccc1)N1CCc2ccccc21`, the inhibition is 51.6% (active).

On to `CCn1c(=O)cc(OCC(=O)NCCCN2CCN(c3cccc(Cl)c3)CC2)c2ccccc21`, for which the inhibition is 26.7%.

Turning to `COc1ccc(C(=O)/C=C/Nc2ccccn2)cc1`, the inhibition is 46.4%.

As to `Cc1cc(C(C)(C)C)oc1C(=O)N(CC(=O)NC1CCCC1)Cc1ccc(Cl)cc1`, the inhibition is -5.1%.

Regarding `Cc1nc2cc(NC(=O)NCc3ccccc3)ccc2o1`, the inhibition was -8.7%.

On to `O=C(COc1ccccc1F)NC1CC1`, for which the inhibition was -8.2%.

Consider `CCOC(=O)N1CCC(C(N)=O)CC1`, for which the inhibition was 5.4%.

As to `OC1CN=C2Sc3ccccc3N2C1` (stereo not given), the inhibition is -7.4%.

As to `CCn1c(SCC(=O)Nc2nc3ccc(OC)cc3s2)nnc1-c1ccoc1C`, the inhibition was 51% (active).

Take `CS(=O)(=O)N(Cc1ccc(Cl)cc1)c1ccc(C(=O)NCCSCc2ccco2)cc1`: the inhibition is -3.9%.

`O=c1c2ccccc2nc2n1C(CSCc1ccccc1)CS2` (stereo not given): the inhibition was 63.8% (active).

For `CC1CCN(C(NC(=O)c2ccco2)C(=O)c2ccccc2)CC1` (stereo not given), the inhibition was 35.9%.

Regarding `CCCCCCNC(=O)CSc1nccn1Cc1ccccc1`, the inhibition is 37.7%.

On to `CCOc1ccccc1Oc1cn[nH]c1-c1ccc(OC)cc1O`, for which the inhibition is 100% (active).

Turning to `O=C(NCc1ccco1)c1nc2ncccn2n1`, the inhibition was -0.7%.

Consider `CCCC(CCC(=O)OC)(C(=O)OCC)c1csc(N)n1` (stereo not given), for which the inhibition was 73.6% (active).

Turning to `C=CCn1c(SCC(=O)/C(C#N)=C(\C)N)nc2sc(C)c(C)c2c1=O`, the inhibition was 6.6%.

As to `Cc1nnc(SCC(=O)N/N=C/c2cn(-c3ccccc3)nc2-c2ccc(F)cc2)n1-c1ccccc1`, the inhibition is 3.9%.

As to `Cc1ccc(C2C(C#N)C(C#N)N3CCCN23)cc1` (stereo not given), the inhibition was -7.9%.

As to `COC(=O)c1nc(NC(=O)c2ccc(Cl)cc2)n[nH]1`, the inhibition is -2.9%.

As for `CC(C)(C)NC(=O)C(c1ccco1)N(Cc1ccc2c(c1)OCO2)C(=O)Cn1nnc2ccccc21` (stereo not given), the inhibition is 48.8%.

In the case of `O=C(CCCn1c(SCC(=O)c2ccccc2)nc2ccccc2c1=O)NCC1CCCO1` (stereo not given), the inhibition was 58.1% (active).

In the case of `O=C(NCCCN1CCN(Cc2ccccc2)CC1)C1CCN(S(=O)(=O)N2CCCC2)CC1`, the inhibition was -1.9%.

In the case of `CCOc1cccc(-c2nnc3sc(COc4ccc(OC)cc4)nn23)c1`, the inhibition was 19.8%.

Take `CC1CN(C(=O)CN2C(=O)NC(C)(c3ccccc3)C2=O)CC(C)O1` (stereo not given): the inhibition was -12.4%.

For the compound `COc1ccc(N2CC(C)Cn3c2nc2c3c(=O)n(Cc3ccccc3F)c(=O)n2C)c(OC)c1` (stereo not given), the inhibition is -10.2%.

On to `CC(NC(=O)c1ccco1)C(=O)Nc1nc(-c2ccccn2)cs1` (stereo not given), for which the inhibition is 6%.

On to `CCC(C(=O)N1CCOCC1)n1c(C(=O)OC)cc2occc21` (stereo not given), for which the inhibition was 35.4%.

For `CCOC(=O)C1CCCN(C(=O)c2sc3nc(C)nc(N4CCOCC4)c3c2C)C1` (stereo not given), the inhibition is -5%.

Consider `COC(=O)Nc1ccc(S(=O)(=O)N2CCN(CCN3C(=O)C4C5C=CC(C5)C4C3=O)CC2)cc1` (stereo not given), for which the inhibition was 5.6%.

In the case of `COCCCNC(=O)c1ccc2c(c1)ncn2-c1ccccc1OC`, the inhibition was 1.5%.
